SW480 rereplic: inducers of DNA re-replication in SW480 colon cancer cells | 340,000 tested, 1.8% active | Potency, µM (highest dose often 46.1 µM), hits mostly activators | SW480 DNA re-replication, Hoechst DNA content imaging, 48 h; further: nearly all actives have a fitted effect of over 55% in size
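First, 250 cells per well were seeded. Next, compound or vehicle (23 nL) was pinned in, plates sat 48 hr at 37 C. Finally Hoechst was added for 40 min before fluorescence scanning.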
MCF10A rerep: DNA re-replication induction in MCF 10a cells; MCF 10A DNA re-replication, Hoechst nuclear intensity, 48 h; Potency, µM (doses to about 46.1 µM), most hits filed as activators; 350,000 tested, 2.9% active; AID 624296; further: nearly all actives have a fitted effect of over 50% in size
KB-3-1 cytotox: KB-3-1 parental cell cytotoxicity; Potency, µM (series often up to 46.1 µM), hits mostly cytotoxic; KB-3-1 viability, CellTiter-Glo ATP luminescence, 72 h; 400,000 tested, 1.4% active; further: nearly all actives have a fitted effect of over 60% in size
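Using CellTiter-Glo luminescence, growth of non-resistant KB-3-1 adenocarcinoma cells is assessed 72 h after pin-tool compound addition at 37 °C. Normalized responses across the concentration series yield fitted curves.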
ELG1 DNA repair: inhibitors of ELG1-dependent DNA repair in HEK293T cells | 330,000 tested, 2.3% active | Potency, µM (doses to about 46.1 µM), usual class: inhibitors | HEK293T ELG1-luciferase reporter, luminescence, 16 h; DNA damage induced by 5-fluorouridine | AID 504467; further: nearly all actives have a fitted effect of over 55% in size
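Step one: seed 2,000 cells per well. Step two: pin-transfer compound or DMSO alongside 5-fluorouridine. Step three: incubate 16 hr, 37 °C, 5% CO2. Step four: add ONE-Glo, wait 30 min, read luminescence.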
KB-V1 MDR tox: kills drug-selected multidrug resistant KB-V1 cells | KB-V1 MDR cells viability, CellTiter-Glo, 72 h | Potency, µM (highest dose often 46.1 µM), hits mostly cytotoxic | 400,000 tested, 3.4% active; further: nearly all actives have a fitted effect of over 60% in size
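KB-V1, DMEM (no phenol red) + 10% FBS; cpd pin-transferred, titration series; 72 h, 37 degrees C; CellTiter-Glo, luminescence. Data normalized, curve-fit.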
Numbers stand for hits; n = inactive; u = inconclusive; x = no result given. Only some compounds are listed: those with a hit (about 8.2% of all), similar ones and a draw of the others. The call rests on the fitted dose curve; in most records, active means well fitted curve in the direction sought with a large enough effect; inconclusive means small, poorly fitted or top-dose-only effect, or another doubt; inactive means no such curve, though single readings can be large; an effect the other way counts as inactive or inconclusive.

SMILES | SW480 rereplic | MCF10A rerep | KB-3-1 cytotox | ELG1 DNA repair | KB-V1 MDR tox
CCn1c(C)nc2cc(S(=O)(=O)C(F)(F)C(F)C(F)(F)F)ccc21 (centres undefined) | n | n | u | 7.3µM | n
CN(C)C(=O)COc1ccccc1C(=O)OCC(=O)Nc1ccc(Oc2ccc(Br)cc2)cc1 | x | x | n | x | n
COc1ccc(OCC(=O)Nc2ccccc2O)cc1 | n | n | n | u | 16.4µM
COCCCNC(=O)/C(C#N)=C/c1c(N2CCN(c3cccc(Cl)c3)CC2)nc2c(C)cccn2c1=O | n | u | u | 23µM | n
O=C(O)CCCN1C(=O)/C(=C\C(Cl)=C\c2ccccc2)SC1=S | 3.3µM | u | u | n | u
CN(CC(=O)Nc1ccc(Cl)cc1)CC(=O)Nc1sc2c(c1C(N)=O)CCC2 | x | x | n | x | n
CCn1c2ccccc2c2cc(NS(=O)(=O)c3ccccc3C)ccc21 | u | u | 16.4µM | u | u
C[C@H](CO)N1C[C@H](C)[C@@H](CN(C)S(=O)(=O)c2ccc(F)cc2)Oc2ccc(NC(=O)Nc3ccccc3)cc2C1=O | n | n | n | 23.1µM | n
O=[N+]([O-])c1ccc(Sc2nnnn2-c2ccccc2)nc1 | 6.5µM | 3.7µM | u | u | u
Cc1nc(SCc2cc(=O)c3cccc(F)c3[nH]2)n[nH]1 | x | x | n | x | n
Cc1cc(C)c(CN2CCN(C(=O)Cn3cnc(C(=O)Nc4ccc(C)c(C)c4)n3)CC2)c(C)c1 | u | u | n | n | n
NC(=O)c1ccsc1NC(=O)COC(=O)c1ccc(Cl)cc1 | n | n | u | n | n
Cc1c(Cl)cccc1N1C(=O)CC(NNC(=O)c2ccc3c(c2)OCO3)C1=O (centres undefined) | n | n | n | n | n
Cc1ccccc1NC(=S)NCCc1ccccc1 | u | u | n | n | 16µM
COc1ccc2oc(C(=O)OCC(=O)N3CCCC3=O)c(C)c2c1 | n | n | n | u | n
CCOc1cccc(C(=O)N(Cc2cccc(F)c2)C2CCS(=O)(=O)C2)c1 (centres undefined) | n | n | n | n | n
CC(C)N(Cc1cc2ccccc2[nH]c1=O)C(=O)C(C)(C)C | n | n | n | n | n
Cc1cc(CN(C)C(=O)CC2C(=O)NCCN2Cc2ccc(-c3ccccc3)cc2)on1 (centres undefined) | n | n | n | n | n
O=C(Cc1ccc(Br)c2ccccc12)N/N=C/c1ccccn1 | n | n | n | 9.2µM | u
COc1cc(CNCCCN2CCOCC2)c(Br)cc1OCC(=O)Nc1ccccc1C | u | 15µM | n | u | n
COc1cc(C(=O)NCc2ccncc2)cc(OC)c1OC | n | n | n | u | n
O=C(Nc1ccccc1N1CCCCC1)c1cc(S(=O)(=O)N2CCOCC2)ccc1F | n | 12µM | u | n | u
CC1CCC(NC(=O)CN2CCN(S(=O)(=O)c3ccc(Br)s3)CC2)CC1 (centres undefined) | x | x | n | x | u
CCc1c(C)sc(NC(=O)CCc2ccc(OC)cc2)c1C(N)=O | n | n | n | n | 21µM
Fc1ccc(C2=NN(c3ccccc3)C(c3ccco3)C2)cc1 (centres undefined) | 6.5µM | u | n | n | n
SMILES | SW480 rereplic | MCF10A rerep | KB-3-1 cytotox | ELG1 DNA repair | KB-V1 MDR tox
COc1nc(-c2ccccc2)nc(-c2ccccc2)c1C | n | 23.1µM | n | x | n
CN(Cc1ccc(Cl)c(Cl)c1)C(C(=O)NCc1ccccc1)c1ccco1 (centres undefined) | x | x | n | x | u
Cc1cccc(C(=O)Nc2sc(C)c(-c3ccccc3)c2C#N)c1 | n | 9.2µM | n | u | u
CN1CCc2c(OCC(=O)N3CCCc4ccccc43)cccc2C1=O | u | n | n | n | u
O=C/C(=C\Nc1ccccn1)c1nc2cc(Cl)ccc2o1 | n | 15.8µM | n | u | n
O=C1NC2=C(CCc3ccccc32)C(c2ccc(Br)cc2)N1 (centres undefined) | n | u | n | u | 21µM
Cc1cccc2cc(CN(CC3CCCO3)C(=S)NCc3ccco3)c(=O)[nH]c12 (centres undefined) | u | n | n | 18µM | 4.1µM
COCCN1C=C(C(=O)OC)C(c2ccccc2C(F)(F)F)C(C(=O)OC)=C1 | 18µM | 16µM | n | n | n
O=C(NCCc1ccccc1)C1CC(=O)N(c2ccc3c(c2)OCCO3)C1 (centres undefined) | n | n | n | n | n
COc1coc(C(O)CN)cc1=O (centres undefined) | n | n | n | n | n
CCOC(=O)CSC1=C(C#N)C(c2ccc(C)o2)CC(=O)N1 (centres undefined) | 0.82µM | u | 0.58µM | n | u
Nc1nonc1-n1nnc(C(=O)N/N=C/c2ccoc2)c1CSc1ccc(Cl)cc1 | n | n | n | n | n
CCOC(=O)c1cnc(-n2nc(C)cc2C)nc1Oc1ccc(C#N)cc1 | n | n | n | n | n
O=C(/C=C/c1ccccc1)Nc1ccc(S(=O)(=O)N2CCOCC2)cc1 | n | n | n | x | u
CCCNC(=O)c1c(O)c2cccc3c2n(c1=O)CCC3 | n | n | n | n | n
CS(=O)(=O)Nc1ccc(C2=NN(C(=O)c3cccc(F)c3)C(c3cccs3)C2)cc1 (centres undefined) | n | u | n | 16.4µM | n
O=C(O)c1cnn(-c2nc(-c3cccc([N+](=O)[O-])c3)cs2)c1C(F)(F)F | n | n | n | n | n
CCCCn1c(Oc2ccc(C(=O)OC)cc2)nc2c1c(=O)n(C)c(=O)n2C | n | n | n | 21µM | 16µM
CN(C)c1ccc(Sc2ccc3nc(N)nc(N)c3c2)cc1 | x | x | 8.2µM | x | 8.2µM
CC(=O)Nc1ccc(S(=O)(=O)NCCC(=O)OCc2ccc([N+](=O)[O-])cc2)cc1 | n | n | n | n | n
CCOC(=O)c1sc(NC(=O)c2nc3ncccn3n2)c(C(=O)OC)c1C | x | x | n | x | n
COc1ccc(C2CC(c3ccccc3Cl)=NN2c2ccc(S(N)(=O)=O)cc2)cc1 (centres undefined) | 2.3µM | u | n | n | n
Cc1nc(SCC(=O)NCc2ccco2)c2c3c(sc2n1)CCCC3 | n | u | u | u | u
O=C(Nc1nnc(-c2ccc(F)cc2)o1)c1cc(Cl)sc1Cl | n | 1.03µM | u | u | n
CC(C)c1c(C#N)c(N)nc(SCC(=O)c2cc3ccccc3oc2=O)c1C#N | u | 15µM | u | n | u
COc1ccc(C(=O)N2CCN(Cc3ccccc3)CC2)cc1[N+](=O)[O-] | n | n | n | u | n
CCOC(=O)c1cnc(-n2cc(C)cn2)nc1Nc1ccccc1OC | n | n | u | 5.17µM | 1.84µM
O=C(c1ccccc1)N1CCC(c2nc(-c3ccc(S(=O)(=O)N4CCOCC4)cc3)no2)CC1 | n | n | n | n | u
COc1ccc(-n2c(C)c(C)c3c(N)ncnc32)cc1 | n | u | n | 10.3µM | n

Assay outcomes as filed in PubChem BioAssay.
